Screens: PubChem, Broad Institute
Shown is part of a subset that was picked to be rich in hits.
IDE exosite inh – exo-site inhibitors of human IDE, primary screen, biochemical, fluorescence anisotropy, probe displacement | Insulin-degrading enzyme (Homo sapiens), P14735 | purified IDE, FL-6b probe fluorescence polarization; hits give low values | z-score at 20 µM | 6.3% of 17,000 active | AID 1259349, 2017;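 active = z-score of -3 or lower, meaning strong loss of probe binding signal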;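 also: His-tagged human IDE residues 42-1019 made in E. coli with 30 nM FL-6b probe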
Numbers without * were called inactive.

SMILES | IDE exosite inh
CN(C)C(=O)c1cccc(-c2ccc([C@H]3[C@@H](CO)N4CCCCN(CC5CCOCC5)C[C@@H]34)cc2)c1 | -0.15
CCS(=O)(=O)N1CCCCN2[C@H](CO)[C@@H](c3ccc(C#Cc4ccccc4OC)cc3)[C@H]2C1 | -6.5*
COc1cccc(-c2ccc([C@H]3[C@H](CO)N4CCCCN(CC5CC5)C[C@@H]34)cc2)c1 | -0.72
CC(=O)N1CCCCN2[C@H](CO)[C@H](c3ccc(-c4cccc(C)c4)cc3)[C@@H]2C1 | 3.6
Cn1cnc(S(=O)(=O)N2CCCCN3[C@@H](CO)[C@H](c4ccc(-c5ccccc5)cc4)[C@@H]3C2)c1 | -0.13
Cc1cccc(-c2ccc([C@H]3[C@@H](CO)N4C(=O)CN(C(=O)c5cnccn5)C[C@H]34)cc2)c1 | -12*
C[C@@H]1CN([C@@H](C)CO)C(=O)c2ccccc2-c2ccccc2CO[C@H]1CN(C)C(=O)Nc1cccc(Cl)c1Cl | 0.08
COCC(=O)N1CCCCN2[C@H](CO)[C@H](c3ccc(C#Cc4ccccc4)cc3)[C@H]2C1 | -6.3*
COCC(=O)N1[C@@H](C#N)[C@H](c2ccc(-c3cccc(F)c3)cc2)[C@@H]1CO | -1.1
